Four compounds from PubChem BioAssay (EPA / NIEHS) can be followed below.

Settings in all cases: mRNA level, 48 h; actives raise or lower the signal
Read-out in assay [1]: Early growth response protein 1 (EGR1) transcription factor, EGR1 (gene 1958)
Description: LTEA_HepaRG_EGR1: Life Technologies and Expression Analysis (LTEA) Assay for Early growth response protein 1 (EGR1) transcription factor using HepaRG (AID 2283490). The procedure, abridged: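 Differentiated human HepaRG cells in serum-free induction medium were exposed in duplicate for 48 h to eight concentrations (top 100 uM, half-log steps) in 0.5% DMSO. EGR1 mRNA was quantified by qRT-PCR, normalized to ACTB, GAPDH and POLR2A, and fitted bidirectionally versus DMSO.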

Read-out in assay [2]: Ezrin (EZR), EZR (gene 7430)
As to the kind of experiment: LTEA_HepaRG_EZR: Life Technologies and Expression Analysis (LTEA) Assay for Ezrin (EZR) using HepaRG (AID 2283491). The procedure, abridged: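 Differentiated human HepaRG cells, 48 h after plating, were exposed in serum-free induction medium for 48 hours to eight half-log concentrations up to 100 uM in 0.5% DMSO. EZR mRNA was measured by TaqMan qRT-PCR, normalized to ACTB, GAPDH and POLR2A, and fitted bidirectionally against DMSO.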

Read-out in assay [3]: Fatty Acid-Binding Protein 1 (FABP1), FABP1 (gene 2168)
Description: LTEA_HepaRG_FABP1: Life Technologies and Expression Analysis (LTEA) Assay for Fatty Acid-Binding Protein 1 (FABP1) using HepaRG (AID 2283494). In outline:
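Differentiated human HepaRG cells were exposed in duplicate for 48 h in serum-free induction medium to 8-point half-log concentration series topping at 100 uM in 0.5% DMSO. FABP1 mRNA measured by TaqMan qRT-PCR, normalized to ACTB/GAPDH/POLR2A; bidirectional fit versus DMSO.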

Read-out in assay [4]: Glutathione S-Transferase (GSTA2), GSTA2 (gene 2939)
As to the kind of experiment: LTEA_HepaRG_GSTA2: Life Technologies and Expression Analysis (LTEA) Assay for Glutathione S-Transferase (GSTA2) using HepaRG (AID 2283497). The procedure, abridged:
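Human HepaRG cells, plated 48 h, then exposed in serum-free induction medium for 48 h to eight half-log concentrations up to 100 uM in 0.5% DMSO, duplicate. GSTA2 mRNA by qRT-PCR, normalized to ACTB/GAPDH/POLR2A; bidirectional fit versus DMSO.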

Read-out in assay [5]: Glutamate-cysteine ligase catalytic (GCLC), GCLC (gene 2729)
Description: LTEA_HepaRG_GCLC: Life Technologies and Expression Analysis (LTEA) Assay for Glutamate-cysteine ligase catalytic (GCLC) using HepaRG (AID 2283498). In outline:
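Differentiated human HepaRG cells, plated 48 h then switched to serum-free induction medium, were exposed in duplicate for 48 h to 8 half-log concentrations topping at 100 uM in 0.5% DMSO. GCLC mRNA was quantified by qRT-PCR against ACTB, GAPDH and POLR2A.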

Read-out in assay [6]: growth arrest and DNA damage 45 (GADD45G), GADD45G (gene 10912)
As to the kind of experiment: LTEA_HepaRG_GADD45G: Life Technologies and Expression Analysis (LTEA) Assay for growth arrest and DNA damage 45 (GADD45G) using HepaRG (AID 2283499). The procedure, abridged: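 Differentiated human HepaRG cells, 48 h post-plating, exposed 48 h in serum-free induction medium to 8 half-log concentrations (top 100 uM, 0.5% DMSO) in duplicate. GADD45G mRNA measured by Fluidigm TaqMan qRT-PCR, normalized to ACTB, GAPDH, POLR2A; bidirectional fit versus DMSO.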

Read-out in assay [7]: Glutamate-cysteine ligase regulatory (GCLM), GCLM (gene 2730)
Description: LTEA_HepaRG_GCLM: Life Technologies and Expression Analysis (LTEA) Assay for Glutamate-cysteine ligase regulatory (GCLM) using HepaRG (AID 2283500). In outline: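 Differentiated human HepaRG cells exposed 48 h in serum-free induction medium to 8-point half-log concentrations (top 100 uM, 0.5% DMSO), in duplicate. GCLM mRNA quantified by qRT-PCR, normalized to ACTB, GAPDH, POLR2A; bidirectional fitting versus DMSO.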

Read-out in assay [8]: Glutathione S-transferase M3 (GSTM3), GSTM3 (gene 2947)
Description: LTEA_HepaRG_GSTM3: Life Technologies and Expression Analysis (LTEA) Assay for Glutathione S-transferase M3 (GSTM3) using HepaRG (AID 2283501). In outline:
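Differentiated human HepaRG cells were exposed in duplicate for 48 h in serum-free induction medium, 8 points from 100 uM top in half-log steps, 0.5% DMSO. GSTM3 mRNA was measured by TaqMan qRT-PCR, normalized to ACTB, GAPDH and POLR2A; bidirectional fit versus DMSO.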

Read-out in assay [9]: Heat shock 70 kDa protein 1 (HSPA1A), gene 3303
Description: LTEA_HepaRG_HSPA1A: Life Technologies and Expression Analysis (LTEA) Assay for Heat shock 70 kDa protein 1 (HSPA1A) using HepaRG (AID 2283502). In outline: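 Differentiated human HepaRG cells in serum-free induction medium were exposed in duplicate for 48 h to eight concentrations (top 100 uM, half-log steps, 0.5% DMSO). HSPA1A mRNA was quantified by qRT-PCR, normalized to ACTB, GAPDH and POLR2A, and fitted bidirectionally against DMSO.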

Read-out in assay [10]: 3-Hydroxy-3-Methylglutaryl-CoA Synthase 2 (HMGCS2), HMGCS2 (gene 3158)
As to the kind of experiment: LTEA_HepaRG_HMGCS2: Life Technologies and Expression Analysis (LTEA) Assay for 3-Hydroxy-3-Methylglutaryl-CoA Synthase 2 (HMGCS2) using HepaRG (AID 2283504). The procedure, abridged:
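Human HepaRG cells in serum-free induction medium were exposed in duplicate for 48 h to 8-point half-log series from 100 uM top in 0.5% DMSO. HMGCS2 mRNA measured by TaqMan qRT-PCR, normalised to ACTB, GAPDH, POLR2A; bidirectional fit versus DMSO.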

Read-out in the next assay: HGF (gene 3082)
Description: LTEA_HepaRG_HGF: Life Technologies and Expression Analysis (LTEA) Assay for Hepatocyte Growth Facto (HGF) using HepaRG (AID 2283505). In outline:
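Differentiated HepaRG cells in serum-free induction medium exposed 48 h in duplicate, 8 half-log concentrations from 100 uM in 0.5% DMSO. HGF mRNA by qRT-PCR, normalised to ACTB, GAPDH, POLR2A; bidirectional fitting.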

Read-out in assay [11]: Insulin Like Growth Factor 1 (IGF1), IGF1 (gene 3479)
Description: LTEA_HepaRG_IGF1: Life Technologies and Expression Analysis (LTEA) Assay for Insulin Like Growth Factor 1 (IGF1) using HepaRG (AID 2283506). The procedure, abridged: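 Differentiated human HepaRG cells were dosed for 48 h in serum-free induction medium with 0.5% DMSO, eight half-log concentrations up to 100 uM, in duplicate. IGF1 mRNA was quantified by qRT-PCR normalized to ACTB, GAPDH, POLR2A; bidirectional fitting versus DMSO.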

Read-out in assay [12]: Insulin-like growth factor-binding protein 1 (IGFBP1), IGFBP1 (gene 3484)
As to the kind of experiment: LTEA_HepaRG_IGFBP1: Life Technologies and Expression Analysis (LTEA) Assay for Insulin-like growth factor-binding protein 1 (IGFBP1) using HepaRG (AID 2283508). The procedure, abridged:
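HepaRG cells, plated 48 h then switched to serum-free induction medium, exposed in duplicate for 48 h to 8-point half-log series from 100 uM in 0.5% DMSO. mRNA measured by qRT-PCR, normalized to ACTB/GAPDH/POLR2A; bidirectional fit versus DMSO.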

Read-out in assay [13]: Interleukin 6 (IL6), IL6 (gene 3569)
Description: LTEA_HepaRG_IL6: Life Technologies and Expression Analysis (LTEA) Assay for Interleukin 6 (IL6) using HepaRG (AID 2283509). The procedure, abridged:
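Differentiated human HepaRG cells, plated 48 h then switched to serum-free induction medium, were exposed in duplicate for 48 h to eight half-log concentrations up to 100 uM in 0.5% DMSO. IL6 mRNA measured by qRT-PCR, normalized to ACTB/GAPDH/POLR2A.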

Read-out in assay [14]: Interleukin 6 Receptor (IL6R), IL6R (gene 3570)
Description: LTEA_HepaRG_IL6R: Life Technologies and Expression Analysis (LTEA) Assay for Interleukin 6 Receptor (IL6R) using HepaRG (AID 2283510).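 On AC50: TaqMan qRT-PCR signal normalized to ACTB GAPDH and POLR2A housekeeping genes.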 In outline: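 Differentiated human HepaRG cells, plated 48 h then switched to serum-free induction medium, were dosed in duplicate for 48 h at eight half-log concentrations up to 100 uM in 0.5% DMSO. IL6R mRNA quantified by qRT-PCR, normalized to ACTB/GAPDH/POLR2A; bidirectional fit versus DMSO.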

Read-out in assay [15]: Potassium channel subfamily K member 1 (KCNK1), KCNK1 (gene 3775)
As to the kind of experiment: LTEA_HepaRG_KCNK1: Life Technologies and Expression Analysis (LTEA) Assay for Potassium channel subfamily K member 1 (KCNK1) using HepaRG (AID 2283511). The procedure, abridged: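 Differentiated human HepaRG cells in serum-free induction medium were exposed in duplicate for 48 h to 8 half-log concentrations up to 100 uM in 0.5% DMSO. KCNK1 mRNA was measured by TaqMan qRT-PCR, normalized to ACTB, GAPDH and POLR2A, and fitted bidirectionally versus DMSO.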

Read-out in assay [16]: Keratin 19 (KRT19), KRT19 (gene 3880)
Description: LTEA_HepaRG_KRT19: Life Technologies and Expression Analysis (LTEA) Assay for Keratin 19 (KRT19) using HepaRG (AID 2283512). The procedure, abridged:
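Differentiated HepaRG cells in serum-free induction medium, exposed 48 h in duplicate to 8 half-log concentrations up to 100 uM in 0.5% DMSO. KRT19 mRNA by qRT-PCR, normalized to ACTB, GAPDH, POLR2A; bidirectional fit vs DMSO.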

Read-out in a further assay: CYP3A5 (gene 1577)
As to the kind of experiment: LTEA_HepaRG_CYP3A5: Life Technologies and Expression Analysis (LTEA) Assay for CYP3A5 using HepaRG (AID 2283493). The procedure, abridged: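 Differentiated HepaRG cells in serum-free induction medium were dosed 48 h with test chemicals (8-point half-log series, top 100 uM, 0.5% DMSO, duplicate). CYP3A5 mRNA measured by qRT-PCR, normalized to ACTB, GAPDH, POLR2A; bidirectional fit versus DMSO.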

Read-out in assay [17]: Cytochrome P450 4A22 (Homo sapiens) (UniProt Q5TCH4)
Description: LTEA_HepaRG_CYP4A22: Life Technologies and Expression Analysis (LTEA) Assay for Cytochrome P450 4A22 (CYP4A22) using HepaRG (AID 2283495). In outline: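 Differentiated HepaRG cells in serum-free induction medium exposed 48 h in duplicate to eight half-log concentrations up to 100 uM in 0.5% DMSO. CYP4A22 mRNA quantified by TaqMan qRT-PCR, normalized to ACTB, GAPDH and POLR2A; bidirectional fit versus DMSO.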

Read-out in assay [18]: Hypoxia-inducible factor 1-alpha (Homo sapiens) (UniProt Q16665)
As to the kind of experiment: LTEA_HepaRG_HIF1A: Life Technologies and Expression Analysis (LTEA) Assay for Hypoxia-inducible factor 1 (HIF1A) Trancription factor using HepaRG (AID 2283503). In outline:
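HepaRG, 48 h exposure, 8-pt half-log series from 100 uM, 0.5% DMSO vehicle, duplicates. Readout: HIF1A transcript by qRT-PCR (Fluidigm array), housekeeping-normalised. Bidirectional curve fit vs DMSO baseline.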

Calls of active or inactive are those of the source. How the source made its calls: active means hit-call score of the fitted dose curve at least 0.9, where 1 is the maximum; inactive means score below 0.9.

Hypoxia-inducible factor 1-alpha (Homo sapiens), sequence (Q16665 whole entry, looked up): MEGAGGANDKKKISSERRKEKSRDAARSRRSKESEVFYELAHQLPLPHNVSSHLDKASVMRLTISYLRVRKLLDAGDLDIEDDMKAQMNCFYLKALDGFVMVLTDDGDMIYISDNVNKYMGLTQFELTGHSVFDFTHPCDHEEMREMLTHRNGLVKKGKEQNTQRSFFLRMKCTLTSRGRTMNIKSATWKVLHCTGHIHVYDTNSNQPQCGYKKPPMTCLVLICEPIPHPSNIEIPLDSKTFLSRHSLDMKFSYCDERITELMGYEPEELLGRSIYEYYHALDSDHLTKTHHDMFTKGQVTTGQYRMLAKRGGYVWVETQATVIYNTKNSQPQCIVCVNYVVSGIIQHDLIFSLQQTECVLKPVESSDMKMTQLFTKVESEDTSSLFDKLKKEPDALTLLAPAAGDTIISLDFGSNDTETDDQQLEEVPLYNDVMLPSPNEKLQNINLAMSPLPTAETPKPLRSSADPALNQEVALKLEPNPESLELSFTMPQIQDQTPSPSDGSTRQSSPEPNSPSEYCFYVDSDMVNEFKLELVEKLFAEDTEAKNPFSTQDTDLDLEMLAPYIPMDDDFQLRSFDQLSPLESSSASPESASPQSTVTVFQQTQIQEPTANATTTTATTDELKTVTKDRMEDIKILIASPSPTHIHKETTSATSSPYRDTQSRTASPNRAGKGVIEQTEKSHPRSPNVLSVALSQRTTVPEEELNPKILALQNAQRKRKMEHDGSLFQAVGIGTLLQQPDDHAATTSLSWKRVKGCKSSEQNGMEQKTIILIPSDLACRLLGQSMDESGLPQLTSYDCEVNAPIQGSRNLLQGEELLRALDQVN

Take `CN(C)CCOC(c1ccccc1)c1ccccc1`: the compound was called inactive in [1], in assay [2], in [3], in [4], in assay [5] and in assay [6]. Besides, the compound was called inactive (in assay [7]; in [8]; in assay [9]; in [10]; in the assay with HGF (gene 3082); in [11]). For the same compound, the compound was called inactive in assay [12], in assay [13], in assay [14], in assay [15] and in assay [16].

Turning to `CC(=O)Nc1ccc(O)cc1`, the result (in assay [1]; in assay [2]; with CYP3A5 (gene 1577); in assay [3]; in [17]; in assay [4]) was inactive. Besides, the outcome in assay [5], in [6], in [7], in assay [8], in [9] and in assay [10] was inactive. Besides, the outcome in assay [11], in assay [12], in assay [13], in [14], in [15] and in assay [16] was inactive.

For the compound `Cc1[nH]nc2c1N=C(c1ccccc1Cl)c1cc([N+](=O)[O-])ccc1N2`, the compound was called inactive in assay [1], in assay [7], in assay [9], in assay [18] and in [14]. Besides, the AC50 (as a rule, the concentration at which the activity in the assay is half-maximal) in [2] was 1.38 µM (active); with CYP3A5 (gene 1577) it was 13.4 µM (active); in assay [3], 8.85 µM (active); in [17], 8.32 µM (active); in assay [4], 17.2 µM (active); in [5], 2.83 µM (active). Besides, the AC50 in [6] is 0.557 µM (active); in assay [8], 50 µM (active); in assay [10], 28.8 µM (active); in the assay with HGF (gene 3082), 2.84 µM (active); in assay [11] it was 1.88 µM (active); in [12], 79.6 µM (active). The AC50 in assay [15] was 3.09 µM (active); in assay [16], 1.24 µM (active).

As to `O=C(CCCN1CCC(O)(c2ccc(Cl)cc2)CC1)c1ccc(F)cc1`, the AC50 was 94.4 µM (active) in assay [1]; 93.2 µM (active) in assay [3]; 64 µM (active) in [17]; 78 µM (active) in assay [4]; 77.1 µM (active) in assay [5]; 50 µM (active) in [6]. Moreover, the AC50 in [7] was 71.9 µM (active); in assay [9], 74.3 µM (active); in [10], 84.4 µM (active); in assay [11] it was 78.5 µM (active); in assay [12], 71.1 µM (active); in assay [13], 80.9 µM (active). Moreover, the AC50 was 50 µM (active) in [14], 84.4 µM (active) in assay [15] and 36.7 µM (active) in [16]. Moreover, the call (in assay [2]; with CYP3A5 (gene 1577); in assay [8]) was inactive.
